Active and inactive are the calls of the source. The rule behind the calls is not given here.

Assay [1] can be described thus: polyglutamine aggregate formation blockers (AID 1604). The settings on record: polyglutamine-induced protein aggregation inhibition assay; stronger effect = higher value; tested at 2.5 µM.
The nature of assay [2]: glutamate transport activators, MN-1 cells, MN-1 cell line (AID 1612).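 Note: tested at 1 µM final; 0% = mean of DMSO vehicle wells on each plate; positive means more glutamate uptake than control and negative means less.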 The following applies: MN-1 motor neuron cells, stronger effect = higher value.
A short description of assay [3]: GFP-Q80 aggregate reduction, neuronal-like cells, cell-based, NGF-treated PC12, GFPQ80 (AID 1614).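 Note: lower means fewer inclusions and 0 means no inclusions at all.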 The settings on record: PC12 NGF-treated GFP-polyQ80 inclusion reduction.
Assay [4] in a line: 75Q-TubH aggregate inhibition, S. cerevisiae, yeast (AID 1616). The settings on record: S. cerevisiae 75Q-TubH polyglutamine aggregation suppression; stronger effect = higher value.
Assay [5] in a line: chitosan synthesis blockers in C. neoformans – flow cytometry, Cibacron Brilliant Red staining (AID 1347148).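 Note: compound exposure lasted three days at 37 degrees C.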 The settings on record: Cryptococcus neoformans chitosan, stronger effect = lower value; at 10 µM unless noted. On the technique in general: A flow cytometer gives signals particle by particle.

`CN1CCC[C@H]1c1cccnc1`: in assay [1], the inhibition of aggregation amounted to 47.1%. In assay [2], the glutamate uptake change worked out at 15.4%. In addition, the inclusion score in assay [3] is 2. In assay [4], this molecule had an aggregation suppression score of 1.26.
In assay [1], `NC(Cc1cc(I)c(Oc2ccc(O)c(I)c2)c(I)c1)C(=O)O` (configuration not stated) gave an inhibition of aggregation of 79.3%. Further, the glutamate uptake change in assay [2] was -8.22%. In assay [4], the aggregation suppression score turned out to be 0.825.
On to `O=C1C(c2c(O)[nH]c3ccccc23)=Nc2ccccc21`, for which, in assay [5], the fold fluorescence is 3.17 [at 190.6 µM] (inactive).
In assay [1], `CN1C2CCC1CC(OC(c1ccccc1)c1ccccc1)C2` (configuration not stated) returned an inhibition of aggregation of 62%. In assay [2], the glutamate uptake change is -4.45%. The aggregation suppression score in assay [4] was found to be 1.04.
With `O=c1[nH]c2ccccc2c2ccccc12`, the fold fluorescence in assay [5] is 3.09 [at 256.1 µM] (inactive).
Regarding `CN(C)CC/C=C1/c2ccccc2COc2ccccc21`, in assay [1], the inhibition of aggregation is 92.3%. Also, in assay [2], the glutamate uptake change worked out at 2.11%. The molecule also had an inclusion score in assay [3] of 2. For the same molecule, in assay [4], the aggregation suppression score is 1.19.
For `COc1cc([C@@H]2c3cc4c(cc3[C@@H](O[C@@H]3O[C@@H]5CO[C@@H](C)O[C@H]5[C@H](O)[C@H]3O)[C@H]3COC(=O)[C@H]23)OCO4)cc(OC)c1O`, in assay [5], the fold fluorescence is 5.2 [at 85 µM] (inactive).

The values above are taken from PubChem BioAssay.
